The results in this text go back to PubChem BioAssay (NCATS).

Results filed as inconclusive are left out. Entries that show only a call come without a potency. Activity calls are given as the source filed them. Unless noted, calls come from the whole dose curve.
Potency is the fitted concentration of half-maximal effect.

Nucleoprotein (Lymphocytic choriomeningitis virus (strain Armstrong)), sequence (P09992 whole entry, looked up): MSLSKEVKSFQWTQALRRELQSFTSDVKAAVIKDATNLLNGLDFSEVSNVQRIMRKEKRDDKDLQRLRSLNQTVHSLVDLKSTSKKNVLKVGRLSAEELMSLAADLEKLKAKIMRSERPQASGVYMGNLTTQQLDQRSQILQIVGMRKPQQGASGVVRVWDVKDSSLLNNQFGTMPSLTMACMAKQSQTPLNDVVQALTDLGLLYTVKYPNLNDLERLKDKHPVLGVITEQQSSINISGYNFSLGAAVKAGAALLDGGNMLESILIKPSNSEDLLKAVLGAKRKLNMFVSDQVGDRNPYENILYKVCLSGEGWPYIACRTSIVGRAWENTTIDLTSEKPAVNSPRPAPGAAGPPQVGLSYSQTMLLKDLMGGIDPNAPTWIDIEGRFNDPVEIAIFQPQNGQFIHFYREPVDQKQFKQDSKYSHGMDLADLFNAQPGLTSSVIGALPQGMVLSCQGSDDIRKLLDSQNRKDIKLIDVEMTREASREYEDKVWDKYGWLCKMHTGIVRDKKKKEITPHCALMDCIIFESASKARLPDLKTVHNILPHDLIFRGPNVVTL

Test system in the first assay: not listed separately
Briefly: qHTS for Inhibitors of the Functional Ribonucleoprotein Complex (vRNP) of Lymphocytic Choriomeningitis Arenaviruses (LCMV): Viability assay - alamar blue signal for LCMV Primary Screen (AID 1347085; calls by dose curve; tested in HEK293 reporter line; note: nearly all actives have a fitted effect of over 80% in size). Conditions: alamar blue viability counter-screen, LCMV vRNP screen cells; series mostly up to 57.5 µM. (Quantitative high-throughput screening tests each substance at several concentrations.)
As for `O=C(C=Cc1ccc(/C=C/C(=O)Nc2ccc(C3=NCCN3)cc2)cc1)Nc1ccc(C2=NCCN2)cc1`, the Potency result was “inactive”.
Turning to `CC1(C)CCC(c2ccc(Cl)cc2)=C(CN2CCN(c3ccc(C(=O)NS(=O)(=O)c4ccc(N[C@H](CCN5CCOCC5)CSc5ccccc5)c(S(=O)(=O)C(F)(F)F)c4)cc3)CC2)C1`, the Potency entry is “inactive”.
Still for that read-out and setting: the same measure for `Cc1[nH]nc2ccc(-c3cncc(OC[C@@H](N)Cc4ccccc4)c3)cc12`: 1370 nM (active).
Still for that read-out and setting: the result for `CN1C(=O)CC[C@H]1c1cccnc1` reads “inactive”.
Same read-out and setting: the result for `COc1cc2c(cc1OC)C(=O)CC2` reads “inactive”; that for `[O-][n+]1cccc(/C(Cl)=N/OC[C@@H](O)CN2CCCCC2)c1`, “inactive”.
For `COc1ccc(-c2ccc3c(N4CCOC[C@H]4C)nc(N4CCOC[C@H]4C)nc3n2)cc1CO`, the Potency was 30.6 nM (active).
Same read-out and setting: the same measure for `O=C1NS(=O)(=O)c2ccccc21`: “inactive”.
For `CCC(=O)N1CCN(c2ccc(-n3c(=O)ccc4cnc5ccc(-c6cnc7ccccc7c6)cc5c43)cc2C(F)(F)F)CC1`, the Potency is 27.3 nM (active).
On the same count and under the same terms, the result for `O=C(Nc1cccc(Cl)c1)Nc1ncc(CCNc2ncnc3ccsc23)s1` reads “inactive”; that for `Cc1cc(SCc2sc(-c3ccc(C(F)(F)F)cc3)nc2C)ccc1OCC(=O)O`, “inactive”; that for `NC(=O)c1ccc(I)c([N+](=O)[O-])c1`, “inactive”.
Regarding `O=C1C(CCC(O)c2ccc(F)cc2)C(c2ccc(O)cc2)N1c1ccc(F)cc1` (stereo not drawn), the Potency entry is “inactive”.
The same measure, in the same setting: the same measure for `CCN(CC)CCc1nc(-c2ccccc2)no1`: “inactive”.
As for `O=C(O)c1ccc2cc(-c3ccc(O)c(C45CC6CC(CC(C6)C4)C5)c3)ccc2c1`, the Potency result is “inactive”.
As to `O=S(c1cc(Cl)cc(Cl)c1O)c1cc(Cl)cc(Cl)c1O`, the Potency result is “inactive”.
On the same count and under the same terms, the result for `O=C(O)c1ccccc1NCCc1ccccc1` reads “inactive”.
On the same count and under the same terms, the same measure for `C[C@H](NC(=O)Cc1cc(F)cc(F)c1)C(=O)N[C@@H]1C(=O)N(C)c2ccccc2-c2ccccc21`: “inactive”.
As to `Cc1cccc(C)c1NC(=O)c1ccc(N)cc1`, the Potency entry was “inactive”.
On to `Fc1ccc(Cl)cc1-c1nc(Nc2ccncc2)c2nccnc2n1`, for which the Potency entry was “inactive”.
As for `Nc1ccc(S(=O)(=O)Nc2ccccc2)cc1`, the Potency result is “inactive”.
Take `CCOC(CN1C(=O)[C@](CC(=O)Nc2ccc(C)cc2)(NC(=O)Nc2ccc(C)cc2)c2ccccc21)OCC`: the Potency result was “inactive”.
The same measure, in the same setting: the same measure for `C#CC(C)(CC)OC(=O)c1ccccc1C(=O)O` (stereo not drawn): “inactive”; for `COc1cc(Oc2ccnc3cc(OC)c(OC)cc23)ccc1NC(=O)NC(C)c1nccs1` (stereo not drawn): “inactive”; for `C=CCNC(N)=S`: “inactive”.
Same read-out and setting: the result for `S=c1[nH]c2ccccc2s1` reads “inactive”; that for `COc1nc(-c2ccc3c(c2)OCO3)n(-c2ccc(NC(=O)CSc3ccccc3)cc2)n1`, “inactive”.
The same measure, in the same setting: the same measure for `CCCCCCCCOc1ccc(C(=O)c2ccccc2)c(O)c1`: “inactive”; for `CCC(=C(c1ccccc1)c1ccc(OCCN(C)C)cc1)c1ccccc1`: “inactive”; for `O=C(C=Cc1c(C(=O)O)[nH]c2cc(Cl)cc(Cl)c12)Nc1ccccc1`: “inactive”.
Regarding `CC(C)CCCC(C)CCCC(C)CCCCC(C)CCCC(C)CCCC(C)C` (stereo not drawn), the Potency entry was “inactive”.
Still for that read-out and setting: the result for `Oc1cccc(-c2nc(N3CCOCC3)c3oc4ncccc4c3n2)c1` reads 1400 nM (active); that for `C[C@@H](N)C1CCC(C(=O)Nc2ccncc2)CC1` (stereo partly drawn), 863 nM (active); that for `O=C(NO)c1ccccc1`, “inactive”.
Same read-out and setting: the same measure for `O=C(Nc1cccc(C2=NCCN2)c1)Nc1cccc(C2=NCCN2)c1`: “inactive”; for `O=C(O)[C@@H](c1ccc(OCc2ccc3ccccc3n2)cc1)C1CCCC1`: “inactive”.
`O=C1CCCC2=C1C(c1[nH]ncc1Cl)N=C(Nc1nc3ccccc3o1)N2` (stereo not drawn): the Potency entry was “inactive”.
On the same count and under the same terms, the same measure for `CC(C)(C)c1nnc(NS(=O)(=O)c2ccccc2)s1`: “inactive”; for `CCCCCCCCCCC(CO)CCCCCCCC` (stereo not drawn): “inactive”.

A further assay addresses Nucleoprotein (Lymphocytic choriomeningitis virus (strain Armstrong)) (UniProt P09992). Briefly: qHTS for Inhibitors of the Functional Ribonucleoprotein Complex (vRNP) of Lymphocytic Choriomeningitis Arenaviruses (LCMV): LCMV Primary Screen - GLuc reporter signal (AID 1347086). Note: nearly all actives have a fitted effect of over 70% in size. Conditions: LCMV minigenome vRNP cell assay, Gaussia luciferase reporter; series mostly up to 57.5 µM.
`O=C(C=Cc1ccc(/C=C/C(=O)Nc2ccc(C3=NCCN3)cc2)cc1)Nc1ccc(C2=NCCN2)cc1`: the Potency entry was “inactive”.
`CC1(C)CCC(c2ccc(Cl)cc2)=C(CN2CCN(c3ccc(C(=O)NS(=O)(=O)c4ccc(N[C@H](CCN5CCOCC5)CSc5ccccc5)c(S(=O)(=O)C(F)(F)F)c4)cc3)CC2)C1`: the Potency entry is “inactive”.
Turning to `Cc1[nH]nc2ccc(-c3cncc(OC[C@@H](N)Cc4ccccc4)c3)cc12`, the Potency is 273 nM (active).
Turning to `CN1C(=O)CC[C@H]1c1cccnc1`, the Potency result is “inactive”.
Same read-out and setting: the result for `COc1cc2c(cc1OC)C(=O)CC2` reads “inactive”; that for `[O-][n+]1cccc(/C(Cl)=N/OC[C@@H](O)CN2CCCCC2)c1`, “inactive”.
Regarding `COc1ccc(-c2ccc3c(N4CCOC[C@H]4C)nc(N4CCOC[C@H]4C)nc3n2)cc1CO`, the Potency is 30.6 nM (active).
The same measure, in the same setting: the same measure for `O=C1NS(=O)(=O)c2ccccc21`: “inactive”; for `CCC(=O)N1CCN(c2ccc(-n3c(=O)ccc4cnc5ccc(-c6cnc7ccccc7c6)cc5c43)cc2C(F)(F)F)CC1`: 68.5 nM (active).
On the same count and under the same terms, the same measure for `O=C(Nc1cccc(Cl)c1)Nc1ncc(CCNc2ncnc3ccsc23)s1`: “inactive”; for `Cc1cc(SCc2sc(-c3ccc(C(F)(F)F)cc3)nc2C)ccc1OCC(=O)O`: “inactive”; for `NC(=O)c1ccc(I)c([N+](=O)[O-])c1`: “inactive”.
The same measure, in the same setting: the result for `O=C1C(CCC(O)c2ccc(F)cc2)C(c2ccc(O)cc2)N1c1ccc(F)cc1` (stereo not drawn) reads “inactive”; that for `CCN(CC)CCc1nc(-c2ccccc2)no1`, “inactive”.
For the compound `O=C(O)c1ccc2cc(-c3ccc(O)c(C45CC6CC(CC(C6)C4)C5)c3)ccc2c1`, the Potency entry is “inactive”.
In the case of `O=S(c1cc(Cl)cc(Cl)c1O)c1cc(Cl)cc(Cl)c1O`, the Potency entry was “inactive”.
On the same count and under the same terms, the same measure for `O=C(O)c1ccccc1NCCc1ccccc1`: “inactive”.
Consider `C[C@H](NC(=O)Cc1cc(F)cc(F)c1)C(=O)N[C@@H]1C(=O)N(C)c2ccccc2-c2ccccc21`, for which the Potency result was “inactive”.
Still for that read-out and setting: the same measure for `Cc1cccc(C)c1NC(=O)c1ccc(N)cc1`: “inactive”; for `Fc1ccc(Cl)cc1-c1nc(Nc2ccncc2)c2nccnc2n1`: “inactive”; for `Nc1ccc(S(=O)(=O)Nc2ccccc2)cc1`: “inactive”.
Same read-out and setting: the same measure for `CCOC(CN1C(=O)[C@](CC(=O)Nc2ccc(C)cc2)(NC(=O)Nc2ccc(C)cc2)c2ccccc21)OCC`: “inactive”.
On the same count and under the same terms, the result for `C#CC(C)(CC)OC(=O)c1ccccc1C(=O)O` (stereo not drawn) reads “inactive”; that for `COc1cc(Oc2ccnc3cc(OC)c(OC)cc23)ccc1NC(=O)NC(C)c1nccs1` (stereo not drawn), “inactive”; that for `C=CCNC(N)=S`, “inactive”.
As for `S=c1[nH]c2ccccc2s1`, the Potency result is “inactive”.
With `COc1nc(-c2ccc3c(c2)OCO3)n(-c2ccc(NC(=O)CSc3ccccc3)cc2)n1`, the Potency entry is “inactive”.
On the same count and under the same terms, the same measure for `CCCCCCCCOc1ccc(C(=O)c2ccccc2)c(O)c1`: “inactive”; for `CCC(=C(c1ccccc1)c1ccc(OCCN(C)C)cc1)c1ccccc1`: “inactive”; for `O=C(C=Cc1c(C(=O)O)[nH]c2cc(Cl)cc(Cl)c12)Nc1ccccc1`: “inactive”.
The same measure, in the same setting: the same measure for `CC(C)CCCC(C)CCCC(C)CCCCC(C)CCCC(C)CCCC(C)C` (stereo not drawn): “inactive”; for `Oc1cccc(-c2nc(N3CCOCC3)c3oc4ncccc4c3n2)c1`: 1400 nM (active); for `C[C@@H](N)C1CCC(C(=O)Nc2ccncc2)CC1` (stereo partly drawn): 9680 nM (active).
Turning to `O=C(NO)c1ccccc1`, the Potency entry is “inactive”.
Still for that read-out and setting: the result for `O=C(Nc1cccc(C2=NCCN2)c1)Nc1cccc(C2=NCCN2)c1` reads “inactive”; that for `O=C(O)[C@@H](c1ccc(OCc2ccc3ccccc3n2)cc1)C1CCCC1`, “inactive”; that for `O=C1CCCC2=C1C(c1[nH]ncc1Cl)N=C(Nc1nc3ccccc3o1)N2` (stereo not drawn), “inactive”.
Same read-out and setting: the result for `CC(C)(C)c1nnc(NS(=O)(=O)c2ccccc2)s1` reads “inactive”.
On the same count and under the same terms, the same measure for `CCCCCCCCCCC(CO)CCCCCCCC` (stereo not drawn): “inactive”.
